Assay results from ChEMBL document CHEMBL3988442, “University of Dundee, Small-Polar-MMV Screening Library” (2021).

The compounds below were run against AMP-activated protein kinase, AMPK (Homo sapiens) (UniProt P54646+O43741+P54619+Q9UGJ0+Q9Y478+Q13131+Q9UGI9) (assay: AMP-dependent Kinase enzyme assay. An in vitro enzyme assay that detects ADP turnover that is directly proportional to AMPK activity. This uses naive AMPK that is activated during the assay with MK-8722). Conditions: 30 µM.
Format: functional
Parameters: scale not given: direction of the effect not stated beside the values
`CCN(CC(=O)NC(C)(C)C)Cc1cccc2c1OCCO2` showed a Percent Effect of -0.533%. In the case of `Cc1noc(C)c1C(=O)N(C)C(C)c1ccc(S(C)(=O)=O)cc1` (stereo not given), the Percent Effect is reported as -2.19%. `CC(NC(=O)N1CCCC1)c1ccc(S(N)(=O)=O)cc1` (stereo not given) gave a Percent Effect of 9.72%. Work on `CC(C)C(NC(=O)NCc1cccnc1N(C)C)c1cccs1` (stereo not given) yielded a Percent Effect of 0.836%. `CN(Cc1ccc(OCC(=O)N2CCOCC2)cc1)S(C)(=O)=O` gave a Percent Effect of -30.8%. For `CC(C)(C)c1cn2c(n1)C(CNCc1ccccn1)CCC2` (stereo not given), the Percent Effect was -3.66%. With `COc1ncc(NCc2ccc(C#N)cc2)cc1C(N)=O` the Percent Effect was 2.92%. For `COc1cccc(S(=O)(=O)N2CCCCC2CCN2CCCC2=O)c1` (stereo not given), the Percent Effect was 5.93%. `Cc1ccnc2c1NC(=O)CN2C(=O)CCC(F)(F)F` showed a Percent Effect of 1.79%. With `Cc1cc(N(C)C)nc(N2CCn3c(C)nnc3C2)n1` the Percent Effect was -2.14%. `Nc1nc2c(c(NCc3nccs3)n1)CCN(CC1CCCC1)CC2` gave a Percent Effect of 1.23%. With `Cc1ncsc1CCN(C)C(=O)CCc1nc2cccnc2n1C` the Percent Effect was -7.17%. `O=C(Cc1c[nH]c(=O)[nH]c1=O)N1CCCCC1CCc1cccc(O)c1` (stereo not given) gave a Percent Effect of 1.27%. `CN(C)Cc1cn(-c2ccccc2C(=O)NCC2CCCCN2C)cn1` (stereo not given) was tested, and the Percent Effect was -15.9%. For `CSc1ccc(C(=O)C2CCCN(C(=O)CCCn3cncn3)C2)cc1` (stereo not given), the Percent Effect was 9.79%. Compound `Cc1nc(COc2ccc(N(C)S(C)(=O)=O)cc2)sc1C` has a Percent Effect of -7%. In the case of `Cc1cc(NCCNc2cccnc2)nc(N)n1`, the Percent Effect is reported as -11.6%. In the case of `CCc1nccn1CC1CCCN1S(=O)(=O)N1CCCOCC1` (stereo not given), the Percent Effect is reported as 15.2%. Work on `CC(=O)NCCc1cc2nc(-c3ccncc3)ccn2n1` yielded a Percent Effect of 17.4%. With `CC1CN(c2ncnc3c2cnn3C)CCN1c1nccs1` (stereo not given) the Percent Effect was 11.2%. `O=C(CCn1cccn1)NCCOc1ncc(Cl)cc1Cl` was tested, and the Percent Effect was 2.54%. Compound `COc1cccc(CC2CCCN2Cc2nccn2C)c1` (stereo not given) has a Percent Effect of -2.19%. Compound `Cc1c(CN2Cc3nccn3CC2c2ccccc2)cnn1C` (stereo not given) has a Percent Effect of 7.11%. With `Cc1cc(CN2CCN(S(=O)(=O)c3c(C)c(Cl)cc(C)c3Cl)CC2)on1` the Percent Effect was -3.43%. `Cc1ncc(CNC(=O)NCC(C)Oc2ccccc2F)s1` (stereo not given) was tested, and the Percent Effect was 6.1%. `CC(C)(C)CN(CCC#N)C(=O)Nc1cccc(N2CCNC2=O)c1` was tested, and the Percent Effect was -2.8%. `Cc1ccc(OCc2occc2C(=O)N2CCOC(C(=O)O)C2)cc1` (stereo not given) gave a Percent Effect of 2.93%. `CCCn1cc(NC(=O)c2cccc(CN3CC[C@H](O)C3)c2)nn1` showed a Percent Effect of -5.04%. Compound `Cc1cnc(C(=O)N2CCN(c3ncc4c(n3)CCOC4)CC2)cn1` has a Percent Effect of 15.1%. Compound `Cc1ncsc1C(=O)OCCN1CCCc2ccccc21` has a Percent Effect of 8.19%. With `Cc1nn(C)c2nc(N3CCCCC3c3nccs3)sc12` (stereo not given) the Percent Effect was 5.6%. `O=C(c1ccnc(CC2COc3ccccc3C2)c1)N1CCCC1` (stereo not given) showed a Percent Effect of 7.97%. `CSCC(=O)N(C)Cc1noc(-c2ccccc2)n1` was tested, and the Percent Effect was 6.32%. For `CC(C)Cn1cc(NC(=O)c2cccc(N(C)C)c2)cn1`, the Percent Effect was 1.9%. With `CSCCC(NC(=O)C1CC1)C(=O)N(C)Cc1ccsc1` (stereo not given) the Percent Effect was -0.745%. Work on `COc1ccccc1CN(Cc1nc(CC(C)C)no1)C1CC1` yielded a Percent Effect of 14.9%. Work on `O=C(CNC(=O)c1ccccc1F)NCc1ccccn1` yielded a Percent Effect of 0.147%. In the case of `CCCN1CCC(CC(=O)NCCc2nc(C)cc(C)n2)CC1`, the Percent Effect is reported as 6.07%. `O=C(Cc1ccc(Cl)s1)Nc1ccc2c(c1)C(=O)NC2=O` showed a Percent Effect of 68.3%. `CC(C)N1CC(c2ccnc(Nc3nccs3)n2)C1` was tested, and the Percent Effect was 13.4%.
